An excerpt weighted towards active compounds, which were near 20% of everything screened.
Shiga toxin inh = Shiga toxin inhibition. inhibition, % at 38.7 µM. 9.2% of 290,000 active. Vero cells, Shiga toxin protein synthesis inhibition reporter; in the data active means inhibition mostly above about 28%, no sharp cut-off; inactive means mostly below about 43%; further: 0% is about no effect
Pf growth 48h = P. falciparum growth inhibition at 48 hours (one generation); P. falciparum luciferase growth in erythrocytes, 48 h; AID 504832; 5.9% of 310,000 active; Potency, µM (doses to about 28.7 µM), for the others: top-dose activity change, negative = inhibition, hits mostly inhibitors; further: potency means the concentration at half of the fitted maximal effect; on the % scale 0 is the no-effect control and ±100 the full control effect
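First compound was added to culture medium, then infected red cells at 0.1% parasitemia and 2% hematocrit (final). After incubation at 37 C under 5% CO2, luciferase detection reagent was dispensed and light output recorded.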
Pf growth 96h = P. falciparum growth inhibition at 96 hours. 6.9% of 320,000 active. P. falciparum luciferase reporter growth, 96 h. AID 504834. Potency, µM (doses to about 28.7 µM), without a hit: at the top dose activity change, negative = inhibition, actives largely listed as inhibitors; further: potency means the concentration at half of the fitted maximal effect; on the % scale 0 is the no-effect control and ±100 the full control effect
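Erythrocytes infected with luciferase-expressing P. falciparum were dispensed at 2% hematocrit and 0.05% parasitemia (final), then incubated with compounds 96 hours at 37 C in 5% CO2. Luminescence after detection reagent addition reported growth.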
HCMV antiviral = inhibitors of human cytomegalovirus; activity change, negative = inhibition, % at 57.5 µM; 4.5% of 410,000 active; HFF cells, HCMV-luciferase reporter, 72 h; hits give low values; in the data active means activity change below about -60%; inconclusive means no clear call, values can overlap the other calls; inactive means above about -39%; further: on the % scale 0 is the no-effect control and ±100 the full control effect
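Two-dose cell screen: HFF monolayers treated with compounds and infected with luciferase-expressing HCMV at 1 PFU/cell, 72 h at 37C, then lysed for luciferase measurement.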
CHX counter = affects cycloheximide protein synthesis inhibition readout, counter-screen | 12% of 300,000 active | max response, % | cell reporter, cycloheximide protein synthesis inhibition counterscreen; in the data active means max response mostly above about 13%, no sharp cut-off; inactive means mostly below about 14%; further: read at 38.3 µM for the half of the compounds with a filed dose; 0% is about no effect
* marks the source's active call; other numbers are inactive results; ? = inconclusive; . = no result given. Unless noted, the call rests on the fitted dose curve; in most records, active means well fitted inhibition curve with a large enough effect; inconclusive means small, poorly fitted or top-dose-only effect, or another doubt; inactive means no such curve, though single readings can be large or run the other way.

SMILES | Shiga toxin inh | Pf growth 48h | Pf growth 96h | HCMV antiviral | CHX counter
CC(C)Cn1c(N)c(C(=O)COC(=O)c2ccc(F)cc2)c(=O)n(C)c1=O | -18.8 | -3.7% | 3.4% | -23.4 | 7.7
CCOC(=O)c1ccccc1NC(=O)COc1cc(=O)n(CC)c2ccccc12 | -1.7 | . | -3.9% | 3.8 | 0.1
COc1ccc(/C=C/C(=O)C2C(=O)C=C(C)OC2=O)cc1O (stereo not drawn) | 13.2 | ? | ? | -76.7* | 17.4*
Cc1cc(Nc2ccc(F)cc2)c2ccccc2n1 | . | . | . | -10.8 | .
Cc1ccc(C(=O)OCC(=O)NC(=O)c2ccccc2)o1 | . | 3.1% | 34.7% | -20.5 | .
COc1ccc(-c2ocnc2C(=O)N2CCN(C(c3ccccc3)c3ccccc3)CC2)cc1 | 8.3 | 8.28µM* | -2.6% | 7.9 | -2.7
CCS(=O)(=O)NCCc1csc(-c2cccnc2)n1 | 6.6 | 11.2% | 32.3% | -17.4 | 1.8
CCOC(=O)c1c(C)[nH]c(C(=O)OCc2csc(CC(=O)Nc3ccccc3C)n2)c1C | . | 9.28µM* | 11.7µM* | 19.8 | .
Cc1ccnc(NS(=O)(=O)c2ccc(-n3cccn3)cc2)c1 | -8.7 | 47.5% | 10.4µM* | 22.4 | -2.1
Cn1c(N)c(C(=O)COC(=O)/C=C/c2cccc(Br)c2)c(=O)n(C)c1=O | . | 13.1µM* | -112.2% | -4.9 | .
Cc1cccc(NC(=S)N(CCCN(C)C)Cc2cc3cc4c(cc3[nH]c2=O)OCO4)c1 | -7.0 | ? | -7.3% | -20.1 | -1.4
N#Cc1ccc(CSc2nnc(-c3cccs3)n2-c2ccccc2)cc1 | -18.1 | ? | 16.5µM* | -28.6 | -1.1
Cc1ccc(C(=O)Nc2cccc(NC(=O)c3cccnc3)c2)cc1 | 17.7 | 20.4% | -13.7% | 5.9 | 4.3
C=CCC1(O)C(=O)N2C(=C1C(=O)N1CCOCC1)c1ccccc1CC2(C)C (stereo not drawn) | -17.5 | . | ? | 33.6 | -2.1
O=C(N/N=C/c1cc([N+](=O)[O-])ccc1O)C1CCCCC1 | -7.4 | ? | ? | -66.3* | -3.4
O=C1CCC/C1=C\Nc1ccc(Cl)c([N+](=O)[O-])c1 | 17.5 | 13.8% | 22.1% | -10.0 | 8.7
Cc1ccc(C(=O)NN(CCC(=O)NC(C)(C)C)C2=NS(=O)(=O)c3ccccc32)cc1 | -11.2 | -8.8% | 5.86µM* | ? | -1.0
Cc1ccc(-c2cc(-c3ccccc3)cc(-c3ccccc3)[n+]2-c2ccccc2)cc1 | . | 0.37µM* | 0.329µM* | -99.0* | .
Cc1ccc(C2=NNC3(CCOC(C)(C)C3)S2)cc1 (stereo not drawn) | 54.1* | 62.7% | ? | ? | 36.9*
CCCC(C)NC(=O)c1ccc(F)cc1 (stereo not drawn) | 50.5* | 35.5% | 57.5% | 38.8 | 26.8*
O=c1[nH]c2ccc(NCc3ccc(F)cc3)cc2[nH]1 | 41.1* | 38.7% | ? | 30.1 | 12.6*
CN(C(=O)c1cc2nc(-c3ccco3)cc(C(F)(F)F)n2n1)c1ccc(OC(F)(F)Cl)cc1 | . | . | . | 2.9 | .
O=C1/C(=C/c2ccccc2Cl)N2CCC1CC2 | 23.7 | 0.0% | -12.7% | -66.8* | -0.8
C/C=N/NC(=O)c1cc(Br)ccc1O | 20.4 | 27.3% | 10.2% | 5.0 | 11.8
CCC(CC)c1nn2c(=O)cc(COc3ccc(NC(=O)c4ccc(Cl)cc4)cc3)nc2s1 | . | . | . | 5.7 | .
SMILES | Shiga toxin inh | Pf growth 48h | Pf growth 96h | HCMV antiviral | CHX counter
Cc1ccc(OCC(=O)N2CCC(C)CC2)c([N+](=O)[O-])n1 | . | 18.5% | -4.7% | 45.7 | .
O=C(Nc1ccc2c(c1)ncn2-c1ccccc1)c1ccco1 | 44.8* | -15.8% | 3.4% | -11.4 | 38.2*
Cc1ccccc1CCNC(=O)CCn1nc(C)c2c(C)n(-c3ccccc3)nc2c1=O | 14.5 | ? | ? | -60.4* | -2.4
CN(Cc1nc2ccccc2n1C)C(=O)c1ccco1 | -23.4 | 14.8% | 1.65µM* | 13.3 | -3.1
O=[N+]([O-])c1ccc(S(=O)(=O)N/N=C/c2ccc3c(c2)OCO3)cc1 | 49.6* | 0.0% | -15.5% | 12.7 | 31.2*
ON(CCc1ccccn1)Cc1ccccc1 | . | . | . | 15.0 | .
O=C(c1ccc(=O)oc1)N1CCCc2ccccc21 | 76.2* | 85.0% | 172.3% | -32.6 | 50.7*
O=C1C(Cl)=C(NCCN2CCOCC2)C(=O)c2ccccc21 | 63.0* | ? | ? | -10.2 | 31.9*
CSc1ncc2c(n1)-c1ccccc1N(Cc1ccc(F)cc1)S2(=O)=O | . | . | . | -1.0 | .
CSc1nc(NC(C)=O)nc(C)c1Br | -1.0 | 10.5% | ? | -25.4 | -3.8
CSc1ccc(CNC(=O)CCc2c(C)nn(-c3ccc(N4CCCC4)nn3)c2C)cc1 | . | . | . | 18.2 | .
O=C(O)CC/C(=N/NC(=O)c1cccs1)c1ccccc1 | 24.5* | 45.5% | 20.6% | 55.2 | 76.6*
CCOC(=O)C(C)c1ccc2cc(OC)ccc2c1 (stereo not drawn) | 17.3 | 2.0% | 20.5% | -32.3 | 12.4
CCOCCCNC1=C(Cl)C(=O)c2ccccc2C1=O | 72.0* | 3.7µM* | ? | -26.5 | 36.0*
COC(=O)c1[nH]c2cc(OC)c(OC)cc2c1/C=N/Nc1ccccc1 | 29.1 | 0.0% | ? | 100.3 | 11.5
C[C@@H]1CN([C@H](C)CO)C(=O)CCCn2nncc2CO[C@H]1CN(C)C(=O)Cc1ccccc1 | . | . | . | -21.8 | .
Cc1c(Br)c(C(=O)N2CCc3ccccc32)nn1C | 61.6* | 122.5% | 124.6% | 53.6 | 91.4*
Cc1ccc(-c2cc(-c3ccc(C)cc3)[n+](-c3ccc(C(=O)[O-])cc3)c(-c3ccc(C)cc3)c2)cc1 | . | 3.7µM* | ? | -17.0 | .
Cc1csc(NC(=O)C2CCCO2)n1 (stereo not drawn) | 22.9 | 27.5% | 38.4% | 72.3 | -3.3
O=C(NNc1c2ccccc2nc2ccccc12)C(O)c1ccccc1 (stereo not drawn) | 9.9 | ? | 0.415µM* | 0.0 | 12.0
COc1ccc(NC(=O)O/N=C/c2ccc(N(C)C)cc2)cc1 | 57.3* | 12.2% | 10.5% | 35.5 | 33.0*
COC(=O)c1ccc(CSc2nc3ccccc3c(=O)n2Cc2ccco2)o1 | 17.5 | ? | -19.0% | 3.2 | 15.9*
Cc1cccc(C(=O)NC2=NC(c3ccc(Cl)cc3)CC(=O)N2)c1 (stereo not drawn) | . | . | . | 1.9 | .
C/C(CCC1CC(C)(C)OC1=O)=N\NC(N)=S (stereo not drawn) | 5.9 | 28.0% | -29.8% | -93.1* | -2.1
N#Cc1ccc(CSc2nnc(-c3ccccn3)n2-c2ccccc2)cc1 | -17.5 | -15.9% | . | -0.3 | -0.9
SMILES | Shiga toxin inh | Pf growth 48h | Pf growth 96h | HCMV antiviral | CHX counter
COC(=O)C1=C(C)NC(C)=C([N+](=O)[O-])[C@@H]1c1ccccc1C(F)(F)F | -7.9 | . | . | . | -1.3
COc1cc(C(=O)NCc2nnc(SCC(=O)N3CCCc4ccccc43)o2)cc(OC)c1OC | -12.4 | -11.8% | 8.7% | 16.0 | -6.4
Cn1c(SCC(=O)c2ccccc2)nnc1C1CC1 | -4.0 | 38.5% | 32.4% | 1.0 | 9.4
O=C(Cc1ccc(-n2cnnn2)cc1)NC12CC3CC(CC(C3)C1)C2 | -3.6 | -12.3% | -10.8% | 35.2 | -1.2
COc1cc(-c2nc3ccccn3c2NCc2ccccc2)ccc1SC1CCCCC1 | . | 5.22µM* | ? | . | .
c1ccc(-c2cc3ccccc3nc2N2CCCC2)cc1 | -10.9 | ? | -12.5% | -61.4* | 0.6
CCOC(=O)C1=C(C)NC(=O)NC1c1cn(-c2ccccc2)nc1-c1ccc(OC(C)C)cc1 (stereo not drawn) | . | . | . | 1.3 | .

Screening results: PubChem BioAssay, National Center for Advancing Translational Sciences (NCATS)
